# ALR inh – inhibitors of human ALR sulfhydryl oxidase, primary screen, biochemical, H2O2 detection, HRP-luminol luminescence, single point | FAD-linked sulfhydryl oxidase ALR (Homo sapiens), P55789 | purified ALR, DTT oxidation | inhibition, % (concentration not given with the values) | 290,000 compounds, 3.8% hits;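 active means mean replicate inhibition above about 79%, with every replicate also reaching it, limit read from the data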
# PfM18AAP inh – PfM18AAP inhibitors, malaria aminopeptidase, primary screen, biochemical, QFRET, recombinant enzyme; M18 aspartyl aminopeptidase (Plasmodium falciparum 3D7); AID 1822, 2009; inhibition, % at 7.35 µM; 290,000 compounds, 1.2% hits; H-Glu-NHMec fluorogenic cleavage;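 active means inhibition above the campaign mean inhibition over all tested compounds plus 3 SD, cut at about 28% in these data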;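 further: 0% = plate median of test compound wells and 100% = 2 mM ZnCl2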
# Granule exo inh – LAMP-1 surface exposure blockers, TALL-104 cells – cell-based, flow cytometry, MLPCN library, primary screen | inhibition, % at 10 µM | TALL-104 LAMP-1 surface exposure; cells stimulated with thapsigargin and PMA | AID 651702, 2012 | 360,000 compounds, 0.66% hits;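 active means inhibition above about 55%, limit read from the data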
# SMARCA2 activ – SMARCA2 (BRM) function activators, primary screen, cell-based, luminescence, high throughput; MG213 cells, MMTV-luciferase reporter, dexamethasone, overnight; AID 652017, 2013; 370,000 compounds, 1% hits; activation, % at 9.1 µM; in the data active means activation above about 7.8%;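 further: 0% = vehicle wells and 100% = reference activator wells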
# MIN6 prolif – inducers of MIN6 beta-cell proliferation, primary screen, ATP luminescence, uHTS; MIN6 cells proliferation, ATPlite luminescence, 48 h; cells starved in 0.2% serum; 100% = growth in 10% serum; proliferation, % at 10 µM; 330,000 compounds, 0.29% hits;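 active means compounds whose signal lies at least 3.5 SD above the mean of all wells on their plate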;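 further: 0% = DMSO-treated cells in low-serum medium and 100% = 10% serum control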
# JMJD2C inh – inhibitors of GASC-1 histone demethylase, primary screen, biochemical, fluorescence, DELFIA europium | inhibition, % at 2.35 µM | GST-JMJD2C(1-420) H3K9me3 demethylation | 330,000 compounds, 0.069% hits;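 active means more than half of a compound's replicate wells show inhibition beyond 50%, single wells judged on their own value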;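 further: signal counts dimethyl H3K9 product captured on neutravidin plate; 0% = median of DMSO wells and 100% = 0.3 times that DMSO median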
# Target sequence (Q9H3R0 1-420 limits assumed): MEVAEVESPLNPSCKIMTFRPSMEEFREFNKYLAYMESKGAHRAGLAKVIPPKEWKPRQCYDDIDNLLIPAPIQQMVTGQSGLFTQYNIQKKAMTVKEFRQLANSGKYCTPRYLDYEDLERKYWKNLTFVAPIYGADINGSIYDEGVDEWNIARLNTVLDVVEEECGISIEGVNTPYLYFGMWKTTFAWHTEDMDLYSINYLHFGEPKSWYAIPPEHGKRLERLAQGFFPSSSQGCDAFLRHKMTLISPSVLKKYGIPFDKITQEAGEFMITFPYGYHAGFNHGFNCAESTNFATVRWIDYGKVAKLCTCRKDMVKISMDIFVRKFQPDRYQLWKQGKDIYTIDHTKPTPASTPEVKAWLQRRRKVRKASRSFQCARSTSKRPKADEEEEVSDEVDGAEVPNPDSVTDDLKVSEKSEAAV
# * marks the source's active call; other numbers are inactive results; / = no result shown; ! = repeats disagree. Shown are actives, neighbours in structure and some others; about 5.4% of the full set was active somewhere.
SMILES,ALR inh,PfM18AAP inh,Granule exo inh,SMARCA2 activ,MIN6 prolif,JMJD2C inh
N#Cc1c(SCC(=O)Nc2nccs2)sc2c(O)cc(=O)[nH]c12,99*,29*,-7,-2,-3,-13
Cc1ccccc1OCc1csc(N)n1,4,-6,0,-6,3,-10
CCCNC(=O)CS(=O)Cc1nc(-c2ccccc2C)oc1C (configuration not stated),99*,-4,0,-2,2,-3
O=C(NCc1ccccn1)C(=O)NCC(c1ccco1)N1CCOCC1 (configuration not stated),-3,5,2,0,-2,0
CC1CCN(c2ccc(S(=O)(=O)N3CCC(C)CC3)cc2N)CC1,0,2,4,-5,-1,9
CC(=NN1CCN(Cc2ccccc2Cl)CC1)c1ccc(O)cc1,/,/,/,-6,/,/
CN=c1scc(C)n1/N=C/c1cc(Br)c(O)c(OC)c1,99*,28*,3,-5,0,11
CCc1nnc2n1N=C(c1ccc([N+](=O)[O-])cc1)CS2,97*,5,-4,-5,-3,179
CCOC(=O)c1sc(NC(=O)CCN2CCCCCC2)c(C(=O)OCC)c1C,97*,1,10,1,-6,-9
C=C(NC(=O)C(=C)NC(=O)c1csc(C2=NC3c4csc(n4)C4NC(=O)c5csc(n5)C(C(C)(O)C(C)O)NC(=O)C5CSC(=N5)/C(=C/C)NC(=O)C(C(C)O)NC(=O)c5csc(n5)C3(CC2)NC(=O)C(C)NC(=O)C(=C)NC(=O)C(=C)NC(=O)C(C(C)C)NC2C=Cc3c(C(C)O)cc(nc3C2O)C(=O)OC4C)n1)C(N)=O (configuration not stated),/,/,2,8.6*,/,/
CCOc1ccc(-n2c(COc3ccccc3)nnc2SCc2nc3ccccc3[nH]2)cc1,/,/,/,-5,/,/
O=C(NC1=NCCS1)c1csc2ccccc12,98*,14,0,3,-4,6
NS(=O)(=O)c1cccnc1Nc1ccc(Cl)c(Cl)c1,/,4,0,0,1,-4
COc1ccc(-c2nc3n(n2)C(c2ccccc2)C2=C(CCCC2=O)N3)cc1OC (configuration not stated),97*,0,-1,-1,-3,17
COc1ccccc1-n1c(C)c2c(OC)cccc(=O)c2c1C,4,7,1,8,-4,5
Oc1ccc(Br)cc1-c1ccnn1-c1ccccc1,97*,-5,11,0,-2,14
O=C1N=C(N2C=CC(=C3C=CNC=C3)C=C2)/C(=C/N=NC(=O)c2ccccc2O)S1,/,29*,-3,0,-2,4
COc1cc2nc(N(CCCN(C)C)C(=O)c3ccc(S(=O)(=O)N4CCc5ccccc5C4)cc3)sc2cc1OC,-3,/,46,-1,-7,8
Cc1ccc(NC(=O)C2CCCN(S(=O)(=O)c3ccc4[nH]c(=O)ccc4c3)C2)cc1C (configuration not stated),-7,5,8,-2,-4,19
COc1ccc(NC(=O)CSc2nc3[nH]ncc3c(=O)[nH]2)cc1OC,96*,/,-2,-4,0,-14
Nc1ncc(N=Nc2cc(C(=O)O)ccc2Cl)s1,66,29*,0,-3,0,15
COc1ccc(CCNC(=O)c2cc([C@@H](NC(=O)OC(C)(C)C)C(C)C)sc2N)cc1OC,/,/,-2,6,/,/
COc1ccc(NC2CCCN(C(=O)CCc3cccc(Cl)c3)C2)cc1 (configuration not stated),/,5,4,0,-3,-16
CN(C)c1ccc(/C=N/NC(=O)CNC(=O)c2ccc3c(c2)OCCO3)cc1,98*,5,-2,0,0,2
CCOC(=O)Cn1cc(CN2C(C(=O)OC)CN(Cc3ccc(OC)cc3)CCS2(=O)=O)nn1 (configuration not stated),/,/,/,-5,/,/
SMILES,ALR inh,PfM18AAP inh,Granule exo inh,SMARCA2 activ,MIN6 prolif,JMJD2C inh
CC(=O)c1ccc(NC(=O)CSc2nc(=O)n(CCN3CCOCC3)c3c2CCC3)cc1,98*,/,3,-2,-3,1
CCc1ccc(S(=O)(=O)/N=C2\C=CC(=O)c3ccccc32)cc1,-20,-8,/,/,-6,12
Cc1oc(-c2ccccc2)nc1CS(=O)CC(=O)NC1CCCC1 (configuration not stated),99*,0,-9,-3,-2,-1
COc1ccc(OC)c(CNc2ncc(-c3cccc([N+](=O)[O-])c3)n2C)c1,98*,4,0,-3,-2,24
Nc1ccccc1SC/C=C/CSc1ccccc1N,99*,6,-7,2,3,-11
COc1ccccc1CCn1cnc(-c2ccc(F)cc2)c1CC(C)C,/,/,/,-9,/,/
CCOC(=O)CC[C@@]1(C(=O)OCC)C[C@@H](CC(=O)NCCCOC)C(=O)N2CCCC=C21,/,/,/,0,/,/
C=CCn1c(SCC(=O)c2ccc(-c3ccccc3)cc2)nnc1-c1ccc(OC)cc1,/,/,/,-2,/,/
O=C(c1cnn(C(=O)c2cccc(S(=O)(=O)N3CCOCC3)c2)c1)c1ccccc1O,90*,6,-3,0,-1,2
COc1ccc(CNC(=O)C(c2ccc(C)o2)N(C(=O)c2snc(C(N)=O)c2N)c2ccccc2OC)cc1 (configuration not stated),-2,-2,73*,-1,-1,0
O=C1CSc2ccc(C(=O)N3CCCC(C(=O)N4CCOCC4)C3)cc2N1 (configuration not stated),/,/,/,-2,/,/
O=C(CN1C(=O)S/C(=C\C=C\c2ccccc2)C1=O)Nc1ccc(C(=O)O)cc1,98*,27,-1,-2,-3,1
O=C(CC1Sc2ncnn2C1=O)Nc1ccc(Br)cc1 (configuration not stated),54,37*,12,1,-7,5
CCc1c(O)nc(SCC(=O)Nc2ccccc2C)[nH]c1=O,99*,-7,12,3,-1,-8
Cc1oc(-c2ccccc2Cl)nc1CS(=O)CC(=O)NC1CC1 (configuration not stated),99*,-5,-18,-2,-2,-3
Cc1nn(-c2ccccc2)c(C)c1-c1cc(C(=O)N/N=C/c2ccc(O)cc2)[nH]n1,97*,5,-5,4,2,2
COC(=O)[C@H](Cc1ccccc1)NC(=O)N1CCN(c2ccccc2)CC1,85*,0,2,-2,-1,-3
Cc1cccc(Cn2nnc3ccccc32)c1O,90*,/,-9,0,-6,3
Cc1cccc(C(=O)N2CCCC(Nc3ccc(C)c(C)c3)C2)n1 (configuration not stated),99*,-8,6,4,-1,9
CN(C)c1cccc(/C=C2\CC3(OC(=O)c4ccccc4)CCCN2C3)c1 (configuration not stated),/,/,/,-3,/,/
COc1ccc(CCNC(=O)CSc2c[nH]c3ccccc23)cc1OC,97*,6,-2,2,-2,71
CC1(C)Cc2ccccc2C(Nn2cnnc2)=N1,-4,6,0,-3,-2,-6
